# Inconclusive results are not listed. Activity calls are given as the source filed them. Rule for the calls, unless noted: active = hit-call score of the fitted dose curve at least 0.9, where 1 is the maximum; inactive = score below 0.9.
# Tests used:
# [1] = read-out: Interleukin-1 alpha (IL1a), IL1A (gene 3552); assay: BSK_BE3C_IL1a: BioMAP Diversity Plus: BE3C Assay for Interleukin-1 alpha (IL1a) Biomarker Activity (AID 2283016); conditions: primary human bronchial epithelial cells; actives raise or lower the signal
# In short: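 ELISA read-out of IL-1a from human lung bronchial epithelial primary cells, 24 h post-dose. Gain or loss of signal fitted relative to DMSO negative control.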
# [2] = read-out: Monocyte Chemoattractant Protein-1 (MCP1), CCL2 (gene 6347); assay: BSK_3C_MCP1: BioMAP Diversity Plus: 3C Assay for Monocyte Chemoattractant Protein-1 (MCP1) Biomarker Activity (AID 2283017); conditions: primary human endothelial cells (HUVEC); actives raise or lower the signal
# In short: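 Primary human umbilical vein endothelial cells (3C system) were exposed to test chemical for 24 h, after which MCP-1 was quantified by ELISA. Activity was fitted bidirectionally against DMSO as negative control and baseline.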
# [3] = read-out: Monocyte Chemoattractant Protein-1 (MCP1), CCL2 (gene 6347); assay: BSK_4H_MCP1: BioMAP Diversity Plus: 4H Assay for Monocyte Chemoattractant Protein-1 (MCP1) Biomarker Activity (AID 2283018); conditions: primary human endothelial cells (HUVEC); actives raise or lower the signal
# In short: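 HUVEC primary cells, 24 h post-dose, MCP-1 by ELISA. Gain or loss of signal fitted bidirectionally vs DMSO baseline. Cytotoxicity: SRB stain (0.1% after 10% TCA fixation), read 560 nm, parallel cultures.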
# [4] = read-out: Human Leukocyte Antigen - DR isotype (HLADR), HLA-DRA (gene 3122); assay: BSK_3C_HLADR: BioMAP Diversity Plus: 3C Assay for Human Leukocyte Antigen - DR isotype (HLADR) Biomarker Activity (AID 2283019); conditions: primary human endothelial cells (HUVEC); actives raise or lower the signal;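 for outcome: ELISA of cell-surface HLA-DR on HUVEC 24 h after dosing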
# In short: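 Primary human umbilical vein endothelial cells (3C system) were dosed with compound and cell-surface HLA-DR was quantified by ELISA at 24 h. Activity was fitted bidirectionally against DMSO as negative control and baseline.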
# [5] = read-out: Interleukin-8 (IL8), CXCL8 (gene 3576); assay: BSK_3C_IL8: BioMAP Diversity Plus: 3C Assay for Interleukin-8 (IL8) Biomarker Activity (AID 2283020); conditions: primary human endothelial cells (HUVEC); actives raise or lower the signal
# In short: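 HUVEC, 3C stimulation; 24 h compound exposure; IL-8 read by ELISA; gain or loss of signal fitted relative to DMSO control.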
# [6] = read-out: Monokine induced gamma interferon (MIG), CXCL9 (gene 4283); assay: BSK_3C_MIG: BioMAP Diversity Plus: 3C Assay for Monokine induced gamma interferon (MIG) Biomarker Activity (AID 2283021); conditions: primary human endothelial cells (HUVEC); actives raise or lower the signal
# In short: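 HUVEC, 3C system; 24 h chemical exposure; MIG by ELISA; bidirectional fit vs DMSO baseline.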
# [7] = molecular target: human Vitamin D Receptor (VDR), VDR (gene 7421) (UniProt P11473); assay: ATG_VDR_TRANS: Attagene TRANS-FACTORIAL HepG2 Assay for human Vitamin D Receptor (VDR) (AID 2283022; active = hit-call score of the fitted dose curve at least 0.9, where 1 is the maximum)
# In short: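 HepG2 cells were transiently transfected with multiple GAL4-UAS reporter units, so signal reflects exogenous chimeric receptor-Gal4 activity. After 24 h compound exposure, reporter mRNA was measured by RT-PCR, fluorescent labelling and capillary electrophoresis, fitted for gain of signal versus DMSO.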
# [8] = BSK_3C_SRB: Viability Assessment in the BioMAP Diversity Plus: 3C Assay (AID 2283023); conditions: primary human endothelial cells (HUVEC);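 note: fitted both ways against DMSO so a hit may be signal rise or drop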
# In short: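 Primary human umbilical vein endothelial cells in the 3C system were read 24 h after compound dosing. Total protein was stained with 0.1% sulforhodamine B after 10% TCA fixation and read at 560 nm, with bidirectional fitting against DMSO as baseline.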
# [9] = read-out: Matrix Metallopeptidase 1 (MMP1), MMP1 (gene 4312); assay: BSK_BE3C_MMP1: BioMAP Diversity Plus: BE3C Assay for Matrix Metallopeptidase 1 (MMP1) Biomarker Activity (AID 2283024); conditions: primary human bronchial epithelial cells; actives raise or lower the signal
# In short: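 ELISA read-out of MMP1 in human lung bronchial epithelial primary cultures, 24 h post-dose; bidirectional curve fit vs DMSO baseline, gain or loss of signal scored.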
# [10] = BSK_3C_Vis: BioMAP Diversity Plus: 3C Assay for Morphology Visualization (AID 2283025); conditions: primary human endothelial cells (HUVEC);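 note: fitted both ways so gain or loss versus DMSO counts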;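 for AC50: light microscopy image of cell morphology used as background control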
# In short: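 HUVEC, 3C system; light microscopy of morphology at 24 h post-dose. Bidirectional fit vs DMSO baseline. Secondary readout, background-control function.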
# [11] = read-out: Pselectin, SELP (gene 6403); assay: BSK_4H_Pselectin: BioMAP Diversity Plus: 4H Assay for Pselectin Biomarker Activity (AID 2283026); conditions: primary human endothelial cells (HUVEC); actives raise or lower the signal
# In short: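 HUVEC, 24 h chemical exposure; P-selectin read by ELISA. Bidirectional curve fit vs DMSO baseline; gain or loss of signal scored.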
# [12] = BSK_4H_SRB: Viability Assessment in the BioMAP Diversity Plus: 4H Assay (AID 2283027); conditions: primary human endothelial cells (HUVEC);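 note: cells exposed to compound for 24 h before staining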
# In short: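 HUVEC, 24 h post-dose; 10% TCA fix, 0.1% SRB stain, A560 nm. Total protein = overt cytotoxicity, parallel to biomarker read. Bidirectional fit vs DMSO baseline.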
# [13] = BSK_BE3C_SRB: Viability Assessment in the BioMAP Diversity Plus: BE3C Assay (AID 2283028); conditions: primary human bronchial epithelial cells
# In short: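 Human primary bronchial epithelial cells were exposed to test chemicals for 24 h. Total protein in parallel cultures was then measured by staining with 0.1% sulforhodamine B after 10% TCA fixation, with absorbance read at 560 nm. Activity was fitted bidirectionally against DMSO.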
# [14] = read-out: Thrombomodulin, THBD (gene 7056); assay: BSK_3C_Thrombomodulin: BioMAP Diversity Plus: 3C Assay for Thrombomodulin Biomarker Activity (AID 2283029); conditions: primary human endothelial cells (HUVEC); actives raise or lower the signal
# In short: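 HUVEC, 3C conditions; compound 24 h; thrombomodulin by ELISA; bidirectional curve fit vs DMSO baseline; parallel SRB total-protein staining for cytotoxicity.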
# [15] = read-out: Urokinase-type plasminogen activator receptor (uPAR), PLAUR (gene 5329); assay: BSK_4H_uPAR: BioMAP Diversity Plus: 4H Assay for Urokinase-type plasminogen activator receptor (uPAR) Biomarker Activity (AID 2283030); conditions: primary human endothelial cells (HUVEC); actives raise or lower the signal
# In short: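 Primary human umbilical vein endothelial cells were exposed to chemical for 24 h before cell-surface uPAR was quantified by ELISA. Activity was fitted bidirectionally against the DMSO negative control baseline.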
# [16] = read-out: Vascular endothelial growth factor receptor 2 (Homo sapiens) (UniProt P35968); assay: BSK_4H_VEGFRII: BioMAP Diversity Plus: 4H Assay for Vascular endothelial growth factor receptor 2 (VEGFR2) Biomarker Activity (AID 2283031); conditions: primary human endothelial cells (HUVEC); actives raise or lower the signal
# In short: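 Primary human umbilical vein endothelial cells in the BioMAP 4H system were dosed with test chemical, and 24 h later VEGFRII was measured by ELISA. Activity was fitted bidirectionally against DMSO as negative control and baseline.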
# [17] = read-out: Human Leukocyte Antigen - DR isotype (HLADR), HLA-DRA (gene 3122); assay: BSK_BE3C_HLADR: BioMAP Diversity Plus: BE3C Assay for Human Leukocyte Antigen - DR isotype (HLADR) Biomarker Activity (AID 2283032); conditions: primary human bronchial epithelial cells; actives raise or lower the signal
# In short: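 Primary human bronchial epithelial cells (BE3C); 24 h chemical exposure; HLA-DR by ELISA; bidirectional curve fit vs DMSO baseline.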
# [18] = read-out: Interferon-gamma inducible Protein 10 (IP10), CXCL10 (gene 3627); assay: BSK_BE3C_IP10: BioMAP Diversity Plus: BE3C Assay for Interferon-gamma inducible Protein 10 (IP10) Biomarker Activity (AID 2283034); conditions: primary human bronchial epithelial cells; actives raise or lower the signal
# In short: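 ELISA readout of IP-10 in BE3C system: primary human bronchial epithelial cells, 24 h post-dosing; bidirectional curve fit vs DMSO baseline.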
# [19] = read-out: Monokine induced gamma interferon (MIG), CXCL9 (gene 4283); assay: BSK_BE3C_MIG: BioMAP Diversity Plus: BE3C Assay for Monokine induced gamma interferon (MIG) Biomarker Activity (AID 2283035); conditions: primary human bronchial epithelial cells; actives raise or lower the signal;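 note: MIG protein measured by ELISA in BE3C cultures after 24 h of dosing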
# In short: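 Dose cells (human primary bronchial epithelial), incubate 24 h, quantify MIG by ELISA, then fit concentration–response in both directions relative to DMSO control.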
# [20] = read-out: Vascular cell adhesion molecule 1 (VCAM1), VCAM1 (gene 7412); assay: BSK_4H_VCAM1: BioMAP Diversity Plus: 4H Assay for Vascular cell adhesion molecule 1 (VCAM1) Biomarker Activity (AID 2283033); conditions: primary human endothelial cells (HUVEC); actives raise or lower the signal;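 note: cell-surface VCAM-1 protein measured by ELISA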
# In short: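 HUVEC, 24 h post-dose; VCAM-1 by ELISA. Bidirectional curve fit vs DMSO baseline. Parallel SRB total-protein stain (0.1% SRB after 10% TCA fixation, 560 nm) for cytotoxicity.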
# human Vitamin D Receptor (VDR), VDR (gene 7421), sequence (P11473 whole entry, looked up, the tested form may be a part): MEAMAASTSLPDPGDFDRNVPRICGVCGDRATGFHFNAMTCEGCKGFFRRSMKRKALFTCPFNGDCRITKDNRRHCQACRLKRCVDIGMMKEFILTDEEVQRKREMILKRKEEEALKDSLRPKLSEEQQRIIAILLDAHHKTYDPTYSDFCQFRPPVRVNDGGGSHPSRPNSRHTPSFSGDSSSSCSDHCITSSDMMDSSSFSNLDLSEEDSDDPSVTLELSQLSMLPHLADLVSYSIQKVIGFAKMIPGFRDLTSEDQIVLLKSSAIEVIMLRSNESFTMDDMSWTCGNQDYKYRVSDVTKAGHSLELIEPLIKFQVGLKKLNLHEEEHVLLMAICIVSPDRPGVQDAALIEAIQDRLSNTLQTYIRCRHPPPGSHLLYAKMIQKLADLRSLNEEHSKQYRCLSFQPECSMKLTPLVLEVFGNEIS
smiles,measurement,setting,value
Clc1nc(Cl)c(Cl)c(Cl)c1Cl,AC50,[1],29.2 µM (active)
same,outcome,[2],inactive
same,outcome,[3],inactive
same,AC50,[4],31.2 µM (active)
same,AC50,[5],14.2 µM (active)
same,outcome,[6],inactive
same,outcome,[7],inactive
same,outcome,[8],inactive
same,outcome,[9],inactive
same,AC50,[10],37.5 µM (active)
same,AC50,[11],30.2 µM (active)
same,outcome,[12],inactive
same,outcome,[13],inactive
same,outcome,[14],inactive
same,outcome,[15],inactive
same,outcome,[16],inactive
same,AC50,[17],26.4 µM (active)
same,outcome,[18],inactive
same,outcome,[19],inactive
CC(C)=CCCC(C)=CC=O,outcome,[1],inactive
same,outcome,[2],inactive
same,outcome,[3],inactive
same,outcome,[4],inactive
same,outcome,[5],inactive
same,outcome,[6],inactive
same,outcome,[7],inactive
same,outcome,[8],inactive
same,outcome,[9],inactive
same,outcome,[10],inactive
same,outcome,[11],inactive
same,outcome,[12],inactive
same,outcome,[13],inactive
same,outcome,[14],inactive
same,outcome,[15],inactive
same,outcome,[16],inactive
same,outcome,[17],inactive
same,outcome,[20],inactive
same,outcome,[18],inactive
same,outcome,[19],inactive
CCCC(=O)OCC,outcome,[1],inactive
same,outcome,[2],inactive
same,outcome,[3],inactive
same,outcome,[4],inactive
same,outcome,[5],inactive
same,outcome,[6],inactive
same,outcome,[7],inactive
same,outcome,[8],inactive
same,outcome,[10],inactive
same,outcome,[11],inactive
same,outcome,[12],inactive
same,outcome,[13],inactive
same,outcome,[14],inactive
same,outcome,[15],inactive
same,outcome,[16],inactive
same,outcome,[17],inactive
same,outcome,[18],inactive
same,outcome,[19],inactive
CC(=O)OC[C@H]1O[C@@](COC(C)=O)(O[C@H]2O[C@H](COC(C)=O)[C@@H](OC(C)=O)[C@H](OC(C)=O)[C@H]2OC(C)=O)[C@@H](OC(C)=O)[C@@H]1OC(C)=O,outcome,[1],inactive
same,outcome,[2],inactive
same,outcome,[3],inactive
same,outcome,[4],inactive
same,outcome,[5],inactive
same,outcome,[6],inactive
same,outcome,[7],inactive
same,outcome,[8],inactive
same,outcome,[9],inactive
same,outcome,[10],inactive
same,outcome,[11],inactive
same,outcome,[12],inactive
same,outcome,[13],inactive
same,outcome,[14],inactive
same,outcome,[15],inactive
same,outcome,[16],inactive
same,outcome,[17],inactive
same,outcome,[18],inactive
same,outcome,[19],inactive
CC(C)CCCCCCCOC(=O)CCCCC(=O)OCCCCCCCC(C)C,outcome,[1],inactive
same,outcome,[2],inactive
same,outcome,[3],inactive
same,outcome,[4],inactive
same,outcome,[5],inactive
same,outcome,[6],inactive
same,outcome,[7],inactive
same,outcome,[8],inactive
same,outcome,[9],inactive
same,outcome,[10],inactive
same,outcome,[11],inactive
same,outcome,[12],inactive
same,outcome,[13],inactive
same,outcome,[14],inactive
same,outcome,[15],inactive
same,outcome,[16],inactive
same,outcome,[17],inactive
same,outcome,[20],inactive
same,outcome,[18],inactive
same,outcome,[19],inactive
CC(C)CCO,outcome,[1],inactive
same,outcome,[2],inactive
same,outcome,[3],inactive
same,outcome,[4],inactive
same,outcome,[5],inactive
same,outcome,[6],inactive
same,outcome,[7],inactive
same,outcome,[8],inactive
same,outcome,[9],inactive
same,outcome,[10],inactive
same,outcome,[11],inactive
same,outcome,[12],inactive
same,outcome,[13],inactive
same,outcome,[14],inactive
same,outcome,[15],inactive
same,outcome,[17],inactive
same,outcome,[20],inactive
same,outcome,[18],inactive
same,outcome,[19],inactive

# Source: PubChem BioAssay (EPA / NIEHS)
